The text below walks through data of PubChem BioAssay (EPA / NIEHS).

What is called AC50 is the concentration giving half of the maximal activity seen.

Activity calls are given as the source filed them. Rule for the calls: active = hit-call score of the fitted dose curve at least 0.9, where 1 is the maximum; inactive = score below 0.9.

What all share (conditions): mRNA level, 48 h; actives raise or lower the signal
Read-out in assay [1]: ABC Transporter (ABCC2), ABCC2 (gene 1244)
Briefly: LTEA_HepaRG_ABCC2: Life Technologies and Expression Analysis (LTEA) Assay for ABC Transporter (ABCC2) using HepaRG (AID 2283464). The procedure, abridged:
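qRT-PCR (TaqMan, Fluidigm array) read-out of ABCC2 mRNA, normalized to three housekeeping genes. Differentiated HepaRG cells were treated 48 h in serum-free induction medium with 8-point half-log series from 100 uM in 0.5% DMSO; curves fitted bidirectionally relative to DMSO.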

Read-out in assay [2]: Broad substrate specificity ATP-binding cassette transporter ABCG2 (Homo sapiens) (UniProt Q9UNQ0)
Description: LTEA_HepaRG_ABCG2: Life Technologies and Expression Analysis (LTEA) Assay for ABC Transporter (ABCG2) using HepaRG (AID 2283465). The procedure, abridged: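 ABCG2 transcript was quantified by TaqMan qRT-PCR against three housekeeping genes in HepaRG cells. Cells were treated in duplicate for 48 h across an 8-point half-log series up to 100 uM, with 0.5% DMSO vehicle. Gain or loss versus DMSO was fit.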

Read-out in assay [3]: ATP-citrate lyase (ACLY), ACLY (gene 47)
Description: LTEA_HepaRG_ACLY: Life Technologies and Expression Analysis (LTEA) Assay for ATP-citrate lyase (ACLY) using HepaRG (AID 2283466). The procedure, abridged: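 ACLY mRNA quantified by qRT-PCR on Fluidigm arrays against three housekeeping genes, after 48 h chemical treatment of HepaRG cells (top concentration 100 uM, half-log steps, 0.5% DMSO vehicle). Up- or down-regulation fitted relative to DMSO.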

Read-out in assay [4]: Peroxisomal acyl-coenzyme A oxidase 1 (ACOX1) gene, ACOX1 (gene 51)
Briefly: LTEA_HepaRG_ACOX1: Life Technologies and Expression Analysis (LTEA) Assay for Peroxisomal acyl-coenzyme A oxidase 1 (ACOX1) gene using HepaRG (AID 2283467). The procedure, abridged: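 ACOX1 transcript levels were quantified by TaqMan qRT-PCR against three housekeeping genes after 48 h chemical exposure of differentiated human HepaRG cells. Exposure used eight half-log steps topping at 100 uM, 0.5% DMSO vehicle, in duplicate. Bidirectional curve fits were made relative to DMSO.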

Read-out in assay [5]: Alkaline Phosphatase, Placental (ALPP) gene, ALPP (gene 250)
Description: LTEA_HepaRG_ALPP: Life Technologies and Expression Analysis (LTEA) Assay for Alkaline Phosphatase, Placental (ALPP) gene using HepaRG (AID 2283468).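 For AC50: differentiated human HepaRG liver cells in serum-free induction medium.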 The procedure, abridged:
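qRT-PCR readout of ALPP mRNA (Fluidigm TaqMan), normalized to ACTB/GAPDH/POLR2A, after 48 h chemical exposure of HepaRG cells; 8-point half-log series, top 100 uM, 0.5% DMSO vehicle. Bidirectional curve fit versus DMSO baseline.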

Read-out in assay [6]: Bcl-2 (BAD) gene, BAD (gene 572)
Description: LTEA_HepaRG_BAD: Life Technologies and Expression Analysis (LTEA) Assay for Bcl-2 (BAD) gene using HepaRG (AID 2283469). The procedure, abridged:
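Read-out: qRT-PCR of BAD mRNA, normalized to three housekeeping genes. Human HepaRG cultures got 48 h chemical exposure in 0.5% DMSO, duplicate eight-point half-log series topping at 100 uM. Gain or loss of signal fitted versus DMSO vehicle.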

Read-out in assay [7]: Bcl-2 (BAX) gene, BAX (gene 581)
Briefly: LTEA_HepaRG_BAX: Life Technologies and Expression Analysis (LTEA) Assay for Bcl-2 (BAX) gene using HepaRG (AID 2283470). The procedure, abridged: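 Cells were thawed, plated for 48 h, moved to serum-free induction medium and dosed for 48 h (highest concentration 100 uM, half-log steps, 0.5% DMSO). Total RNA was then analysed for BAX expression by qRT-PCR.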

Read-out in assay [8]: adenosine kinase (ADK) gene, ADK (gene 132)
Description: LTEA_HepaRG_ADK: Life Technologies and Expression Analysis (LTEA) Assay for adenosine kinase (ADK) gene using HepaRG (AID 2283471). The procedure, abridged:
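Read-out is ADK transcript level measured by qRT-PCR and normalised to three housekeeping genes. Cells are human HepaRG, dosed for 48 h at up to 100 uM in 0.5% DMSO. Gain or loss of signal is fitted against DMSO controls.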

Read-out in assay [9]: Alpha-fetoprotein (AFP) gene, AFP (gene 174)
Briefly: LTEA_HepaRG_AFP: Life Technologies and Expression Analysis (LTEA) Assay for Alpha-fetoprotein (AFP) gene using HepaRG (AID 2283472). The procedure, abridged: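 Chemicals were tested on differentiated HepaRG cells for 48 hours at eight concentrations up to 100 uM, with 0.5% DMSO as vehicle. AFP expression was then quantified by qRT-PCR and analyzed for gain or loss relative to DMSO.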

Read-out in assay [10]: BCL2L11 (gene 10018)
Description: LTEA_HepaRG_BCL2L11: Life Technologies and Expression Analysis (LTEA) Assay for Bcl-2 (BCL2L11) gene using HepaRG (AID 2283473). The procedure, abridged:
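HepaRG, 48 h exposure, 8-pt half-log series from 100 uM in 0.5% DMSO, duplicates; qRT-PCR (Fluidigm TaqMan) for BCL2L11, housekeeping-normalized; bidirectional curve fit relative to DMSO baseline.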

Read-out in assay [11]: Apolipoprotein A-V (APOA5) gene, APOA5 (gene 116519)
Description: LTEA_HepaRG_APOA5: Life Technologies and Expression Analysis (LTEA) Assay for Apolipoprotein A-V (APOA5) gene using HepaRG (AID 2283474). The procedure, abridged: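 HepaRG, 48 h chemical exposure in serum-free induction medium, 8-pt half-log series (top 100 uM), 0.5% DMSO vehicle, duplicates. Readout: APOA5 mRNA by qRT-PCR, housekeeping-normalized; bidirectional fit vs DMSO baseline.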

Read-out in assay [12]: Apoptosis regulator Bcl-2 (Homo sapiens) (UniProt P10415)
Briefly: LTEA_HepaRG_BCL2: Life Technologies and Expression Analysis (LTEA) Assay for Bcl-2 gene using HepaRG (AID 2283475). The procedure, abridged: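 Plated human HepaRG cells are exposed to test chemicals for 48 h across eight concentrations from 100 uM downward in half-log steps (0.5% DMSO). BCL2 expression is then measured by qRT-PCR with housekeeping normalisation and fitted bidirectionally against vehicle.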

Read-out in assay [13]: Caspase-3 (Homo sapiens) (UniProt P42574)
Description: LTEA_HepaRG_CASP3: Life Technologies and Expression Analysis (LTEA) Assay for cysteine-aspartic acid protease (CASP3) using HepaRG (AID 2283477). The procedure, abridged:
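HepaRG, 48 h exposure, 8 conc. (top 100 uM, half-log steps, duplicate), 0.5% DMSO vehicle; qRT-PCR of CASP3 transcript, housekeeping-normalised (ACTB/GAPDH/POLR2A); bidirectional curve fit vs DMSO baseline.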

Read-out in assay [14]: Cytochrome P450 (CYP24A1), CYP24A1 (gene 1591)
Briefly: LTEA_HepaRG_CYP24A1: Life Technologies and Expression Analysis (LTEA) Assay for Cytochrome P450 (CYP24A1) using HepaRG (AID 2283478). The procedure, abridged: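 qRT-PCR read-out: CYP24A1 transcript levels normalized to three housekeeping genes, bidirectional curve fits against 0.5% DMSO baseline. Human HepaRG cells treated 48 h with chemicals at eight concentrations from 100 uM in half-log steps.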

Read-out in assay [15]: Cytochrome P450 (CYP1A2), CYP1A2 (gene 1544)
Briefly: LTEA_HepaRG_CYP1A2: Life Technologies and Expression Analysis (LTEA) Assay for Cytochrome P450 (CYP1A2) using HepaRG (AID 2283479). The procedure, abridged: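 HepaRG, 48 h exposure, top 100 uM, half-log 8-pt, 0.5% DMSO vehicle, duplicates. Readout: TaqMan qRT-PCR of CYP1A2 mRNA, housekeeping-normalized (ACTB/GAPDH/POLR2A). Gain/loss fit relative to DMSO baseline.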

Read-out in assay [16]: Cytochrome P450 (CYP2B6), CYP2B6 (gene 1555)
Description: LTEA_HepaRG_CYP2B6: Life Technologies and Expression Analysis (LTEA) Assay for Cytochrome P450 (CYP2B6) using HepaRG (AID 2283481). The procedure, abridged:
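Read-out is CYP2B6 mRNA by TaqMan qRT-PCR, normalized to three housekeeping genes and fitted bidirectionally against 0.5% DMSO baseline. Human HepaRG cells received test chemicals for 48 h, top concentration 100 uM, half-log dilutions.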

Read-out in assay [17]: Cytochrome P450 2C19 (Homo sapiens) (UniProt P33261)
Description: LTEA_HepaRG_CYP2C19: Life Technologies and Expression Analysis (LTEA) Assay for CYP2C19 using HepaRG (AID 2283482). The procedure, abridged:
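HepaRG, 48 h chemical exposure, 8-pt half-log series from 100 uM in 0.5% DMSO, duplicates. Readout: CYP2C19 mRNA by TaqMan qRT-PCR, housekeeping-normalized. Bidirectional fit vs DMSO baseline; phenobarbital 1mM as induction control.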

Read-out in assay [18]: CYP2C8 (gene 1558)
Description: LTEA_HepaRG_CYP2C8: Life Technologies and Expression Analysis (LTEA) Assay for CYP2C8 using HepaRG (AID 2283483). The procedure, abridged:
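CYP2C8 expression measured by TaqMan qRT-PCR and normalized to three housekeeping genes. HepaRG cultures were treated for 48 h with an eight-point half-log series topping at 100 uM, vehicle 0.5% DMSO, duplicates; fitted both directions against DMSO.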

Read-out in assay [19]: Bcl-2 (BID) gene, BID (gene 637)
Description: LTEA_HepaRG_BID: Life Technologies and Expression Analysis (LTEA) Assay for Bcl-2 (BID) gene using HepaRG (AID 2283476). The procedure, abridged:
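Cells are plated, cultured 48 h, switched to serum-free induction medium, then dosed 48 h (100 uM top, half-log steps, 0.5% DMSO). RNA is isolated and BID expression read by qRT-PCR.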

Sequence of Broad substrate specificity ATP-binding cassette transporter ABCG2 (Homo sapiens) (Q9UNQ0 whole entry, looked up): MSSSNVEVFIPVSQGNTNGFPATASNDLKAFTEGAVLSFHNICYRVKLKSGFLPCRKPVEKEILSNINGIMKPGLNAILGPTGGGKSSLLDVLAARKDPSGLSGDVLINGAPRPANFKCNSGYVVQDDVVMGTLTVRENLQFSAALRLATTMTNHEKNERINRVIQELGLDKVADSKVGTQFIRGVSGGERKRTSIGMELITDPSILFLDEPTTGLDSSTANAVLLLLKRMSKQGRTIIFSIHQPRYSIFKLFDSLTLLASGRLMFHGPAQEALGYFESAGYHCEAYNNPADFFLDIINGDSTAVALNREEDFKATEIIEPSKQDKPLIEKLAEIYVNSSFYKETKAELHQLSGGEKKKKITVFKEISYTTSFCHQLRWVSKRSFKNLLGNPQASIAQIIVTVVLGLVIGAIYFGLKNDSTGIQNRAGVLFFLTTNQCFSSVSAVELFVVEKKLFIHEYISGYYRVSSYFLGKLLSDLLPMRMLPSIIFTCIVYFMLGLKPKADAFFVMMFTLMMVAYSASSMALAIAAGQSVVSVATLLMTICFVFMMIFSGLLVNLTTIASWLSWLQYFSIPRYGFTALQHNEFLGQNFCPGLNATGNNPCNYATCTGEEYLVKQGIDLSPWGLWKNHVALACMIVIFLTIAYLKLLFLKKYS
Sequence of Cytochrome P450 2C19 (Homo sapiens) (P33261 whole entry, looked up): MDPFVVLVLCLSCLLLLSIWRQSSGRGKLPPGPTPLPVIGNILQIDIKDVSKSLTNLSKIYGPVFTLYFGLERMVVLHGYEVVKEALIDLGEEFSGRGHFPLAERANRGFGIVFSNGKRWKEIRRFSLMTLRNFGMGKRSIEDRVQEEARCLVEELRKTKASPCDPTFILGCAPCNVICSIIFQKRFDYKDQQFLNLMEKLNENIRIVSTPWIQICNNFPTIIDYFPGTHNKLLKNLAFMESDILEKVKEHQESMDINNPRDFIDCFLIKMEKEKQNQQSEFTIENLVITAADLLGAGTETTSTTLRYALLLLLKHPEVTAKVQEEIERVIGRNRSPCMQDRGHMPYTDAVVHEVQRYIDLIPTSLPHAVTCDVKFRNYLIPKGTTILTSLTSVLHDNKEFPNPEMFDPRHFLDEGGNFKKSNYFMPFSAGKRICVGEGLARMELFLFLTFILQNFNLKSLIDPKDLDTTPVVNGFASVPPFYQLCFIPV
Sequence of Apoptosis regulator Bcl-2 (Homo sapiens) (P10415 whole entry, looked up): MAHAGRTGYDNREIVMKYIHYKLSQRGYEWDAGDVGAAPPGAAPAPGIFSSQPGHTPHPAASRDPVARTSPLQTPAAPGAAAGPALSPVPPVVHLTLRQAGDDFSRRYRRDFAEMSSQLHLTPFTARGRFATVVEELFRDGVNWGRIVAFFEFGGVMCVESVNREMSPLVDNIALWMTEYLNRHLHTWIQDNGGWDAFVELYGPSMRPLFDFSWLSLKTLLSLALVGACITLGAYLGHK
Sequence of Caspase-3 (Homo sapiens) (P42574 whole entry, looked up): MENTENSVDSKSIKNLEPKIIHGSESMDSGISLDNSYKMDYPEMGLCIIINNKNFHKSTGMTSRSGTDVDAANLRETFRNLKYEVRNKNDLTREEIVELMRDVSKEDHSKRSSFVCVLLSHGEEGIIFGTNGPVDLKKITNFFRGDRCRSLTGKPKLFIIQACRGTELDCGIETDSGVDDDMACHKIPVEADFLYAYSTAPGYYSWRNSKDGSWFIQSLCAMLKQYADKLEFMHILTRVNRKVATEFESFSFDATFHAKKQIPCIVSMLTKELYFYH

As to `O=C(c1ccccc1)C1CCCCC1`, the outcome in assay [1], in assay [2], in assay [3], in [4], in [5] and in assay [6] was inactive. In addition, the result in assay [7], in [8], in assay [9], in [10], in [11] and in assay [12] was inactive. Further, the outcome in assay [13], in assay [14], in assay [15], in assay [17] and in assay [18] was inactive. For the same compound, the concentration at half-maximal activity (AC50) in [16] was 25 µM (active).
With `C=CCOC(Cn1ccnc1)c1ccc(Cl)cc1Cl` (centres undefined), the AC50 in assay [1] was 37.9 µM (active); in assay [2], 2.47 µM (active); in assay [4], 45 µM (active); in [5], 50 µM (active); in [7], 33.9 µM (active); in [9], 25.9 µM (active). Further, the AC50 is 88.6 µM (active) in assay [10]; 13.7 µM (active) in assay [12]; 31.6 µM (active) in assay [16]; 34.3 µM (active) in assay [17]; 27.2 µM (active) in [18]. Also, the compound was classed as inactive in assay [3], in assay [6], in assay [8], in [13] and in assay [14].
Take `CCCCC(CC)CN1C(=O)C2C3C=CC(C3)C2C1=O` (centres undefined): the compound was called inactive in [1], in assay [4], in assay [6], in assay [7], in [8] and in assay [10]. The result in [12], in assay [13] and in [14] was inactive. Moreover, the AC50 in [2] is 13.2 µM (active); in [3], 73 µM (active); in assay [5], 65.4 µM (active); in assay [9], 50 µM (active); in assay [11], 79.3 µM (active); in [15], 82.3 µM (active). The AC50 in assay [16] was 88.6 µM (active); in assay [17], 92 µM (active); in assay [18], 88.3 µM (active).
Consider `CC(=O)S[C@@H]1CC2=CC(=O)CC[C@]2(C)[C@H]2CC[C@@]3(C)[C@@H](CC[C@@]34CCC(=O)O4)[C@H]12`, for which the call in assay [2], in assay [3], in assay [5], in assay [6], in assay [7] and in [10] was inactive. For the same compound, the compound was called inactive in [12], in assay [19] and in [14]. For the same compound, the AC50 was 50 µM (active) in [4]; 50 µM (active) in assay [8]; 43.4 µM (active) in [9]; 61.8 µM (active) in assay [11]; 50 µM (active) in assay [13]; 52.6 µM (active) in assay [16]. Also, the AC50 in assay [17] is 78.3 µM (active); in assay [18], 82.1 µM (active).
